From the supplement of paper PMC3334620
Whole data set: some 33,000 sequences, median “E-score (-0.5 to 0.5)” near -0.043, cut for the highest 2% near 0.37. Shown is part of a subset that was picked to be rich in the highest values.

What follows are sequences tested against T1, Upc2 (UniProt Q12151) (assay: PBM E-score (8-mer binding enrichment) (E-score (-0.5 to 0.5)); higher = stronger / more preferred TF binding). Conditions: protein concentration: 200 nM; construct: GST-full length.
T1 sequence: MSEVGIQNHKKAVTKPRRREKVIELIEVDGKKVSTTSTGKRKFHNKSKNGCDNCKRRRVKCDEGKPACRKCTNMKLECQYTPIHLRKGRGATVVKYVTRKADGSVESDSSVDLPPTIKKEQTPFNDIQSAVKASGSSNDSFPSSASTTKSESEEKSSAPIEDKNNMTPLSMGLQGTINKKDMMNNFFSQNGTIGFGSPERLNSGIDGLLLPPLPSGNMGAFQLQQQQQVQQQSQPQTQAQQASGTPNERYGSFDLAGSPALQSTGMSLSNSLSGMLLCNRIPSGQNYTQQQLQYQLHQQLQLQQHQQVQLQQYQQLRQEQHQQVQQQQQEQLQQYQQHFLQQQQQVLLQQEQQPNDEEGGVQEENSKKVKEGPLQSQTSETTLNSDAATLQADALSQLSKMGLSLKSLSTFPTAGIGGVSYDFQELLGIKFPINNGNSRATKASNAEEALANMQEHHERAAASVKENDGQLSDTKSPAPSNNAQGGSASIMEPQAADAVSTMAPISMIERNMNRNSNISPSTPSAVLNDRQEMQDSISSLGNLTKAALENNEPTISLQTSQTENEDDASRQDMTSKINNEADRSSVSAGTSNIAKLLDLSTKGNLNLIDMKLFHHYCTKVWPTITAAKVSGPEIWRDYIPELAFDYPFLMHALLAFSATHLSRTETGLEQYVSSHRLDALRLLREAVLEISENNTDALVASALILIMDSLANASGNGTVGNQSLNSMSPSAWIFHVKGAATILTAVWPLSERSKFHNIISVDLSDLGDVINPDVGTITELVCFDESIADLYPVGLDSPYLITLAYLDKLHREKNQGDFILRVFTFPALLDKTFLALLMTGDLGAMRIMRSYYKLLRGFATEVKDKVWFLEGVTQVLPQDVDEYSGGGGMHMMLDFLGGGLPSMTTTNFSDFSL
Protocol: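 Universal 'all 10-mer' protein binding microarrays (Agilent AMADID 015681) probed with GST-tagged S. cerevisiae TFs (full-length or DBD) made by in vitro transcription/translation (PURExpress), about 100-200 nM. Bound TF was detected with fluorescent anti-GST. Each ungapped 8-mer (which stands for itself and its reverse complement) is scored by the PBM enrichment score (E-score), a modified Wilcoxon-Mann-Whitney statistic from -0.5 to +0.5, computed with the Universal PBM Analysis Suite. Scale: above 0.35 generally sequence-specific binding.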

Sequence | PBM E-score
ACACGGAG | -0.0181
TCCGAACA | -0.0096
CGGAACGA | 0.468
AACGACTT | 0.305
CCCATCGG | 0.0976
GCAAGCGA | 0.174
TAGTTGGA | -0.109
CCCTCTCC | -0.339
GACGAGCC | -0.00056
TCGAGCCA | -0.0555
AGATACGC | 0.201
CAAACCGG | -0.0596
GTGTGGCA | -0.371
CCGACACC | 0.0358
CGTTCAAA | 0.369
TGAAATCA | -0.103
AGATCGTC | -0.141
AAATGCAG | -0.0984
CAGCTATA | 0.0617
GCACGTTA | 0.182
ATTGGACA | -0.0219
ATCGTATC | 0.426
GCCGGGTA | -0.143
GCACGACA | 0.0592

Sequence | PBM E-score
TCGTTAAA | 0.466
TACGTAGA | 0.18
CGTATACC | 0.472
GTCGCTGA | -0.0513
TACATCGA | 0.038
ATTGTACC | 0.115
AAGCTCAC | -0.0662
CTTTCGTC | -0.043
GATACGGA | 0.278
GAAAACTC | -0.114
GGTTACGA | 0.408
CAACGACG | 0.296
CTGTACAA | 0.0214
GACGAATA | 0.0289
TATTCACA | 0.101
GCGTAACA | 0.118
ATTCTGTA | 0.0418
AGCGACTA | 0.154
ACGACACG | 0.295
CTAGTGTC | 0.0134
CTACGATC | 0.288
CGTTCCGC | 0.385
CTTCGTTC | 0.457
CACGGCTC | -0.128

Sequence | PBM E-score
CTATTTAC | 0.104
CGTCGATC | -0.0198
ACGAAGGA | 0.379
GACCAATC | -0.117
CGTATGTA | 0.387
CCGAGCTA | 0.0202
AGTACAAG | -0.052
ACATAACG | 0.116
AACGTATG | 0.239
ATCTCGTA | 0.464
ACCCTCGT | 0.419
AGACGAGC | 0.206
CGTTACAA | 0.0563
GCACGGGA | 0.0149
TACGAGAA | 0.447
GTGCTATA | 0.128
AATGTACG | 0.36
CGTCGTAC | 0.474
GCTGTGAC | 0.111
AACGATGT | 0.388
CTTGGATA | -0.103
CTTCTTAA | 0.0092
CCGGTACA | 0.106
CGGTTTAG | 0.161

Sequence | PBM E-score
CTGGTATC | -0.187
CGCCTATC | -0.0576
ATAAGATA | 0.146
GTACGCAA | 0.247
ATTAAACC | -0.0396
CAGTACGA | 0.411
AGCGAGCG | 0.281
ATCGAGAT | -0.0275
CGTACAAG | 0.442
CCTCGTTA | 0.399
ATGCGTGC | 0.03
ATTTCAGG | -0.0274
CTGCAGAC | -0.0383
GCGTTCCC | 0.0703
AGTATGAG | -0.125
TGAACGCA | 0.189
CAACGGCA | -0.0468
ATCGTTTG | 0.452
AAGGGGGC | 0.0404
CCTACTCC | -0.318
CTAACGAG | 0.343
AACGAATT | 0.378
